In PubChem BioAssay (NCATS):
The source made the active and inactive calls. Rule as the data show it: active = potency below about 10 µM; inactive = the rest.

target: Lysosomal acid glucosylceramidase (Homo sapiens) (UniProt P04062); test: Glucocerebrosidase-p2 (AID 348); details: purified GBA, blue fluorogenic substrate, 40 min
In short: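 Normal human glucocerebrosidase (0.2 nM) with blue fluorogenic substrate (80 uM final) in citrate/phosphate pH 5.9 with 10mM sodium taurocholate, 0.01% tween-20; 40 min RT, NaOH/glycine stop; fluorescence Ex 365/Em 440; AC50 from a titration from 0.6 nM upwards.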
Potency is read from the fitted curve at half-maximal effect.

Chain of Lysosomal acid glucosylceramidase (Homo sapiens) (P04062 whole entry, looked up): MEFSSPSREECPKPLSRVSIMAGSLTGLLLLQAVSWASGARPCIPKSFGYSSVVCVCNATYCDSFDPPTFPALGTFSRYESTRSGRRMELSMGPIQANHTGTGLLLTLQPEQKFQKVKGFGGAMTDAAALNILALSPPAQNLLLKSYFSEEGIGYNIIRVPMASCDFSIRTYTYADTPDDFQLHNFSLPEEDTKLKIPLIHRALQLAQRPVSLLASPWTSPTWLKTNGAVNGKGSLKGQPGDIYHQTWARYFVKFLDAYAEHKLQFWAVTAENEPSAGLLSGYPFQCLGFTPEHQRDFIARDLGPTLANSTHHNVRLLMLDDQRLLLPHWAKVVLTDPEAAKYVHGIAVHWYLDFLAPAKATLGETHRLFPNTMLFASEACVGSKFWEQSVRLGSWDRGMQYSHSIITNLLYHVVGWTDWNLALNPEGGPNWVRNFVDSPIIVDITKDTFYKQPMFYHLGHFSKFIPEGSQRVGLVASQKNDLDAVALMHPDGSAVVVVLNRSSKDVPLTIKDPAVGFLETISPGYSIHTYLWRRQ

SMILES	Potency
O=C(O)C[C@H](Cc1ccccc1Cl)C(=O)O	> 11.4 µM (inactive)
Cc1cc(Cl)nc(NC(=O)CSc2ccc(Cl)cc2)n1	> 11.4 µM (inactive)
COc1ccc2c(=O)cc(-c3ccncc3)oc2c1OC	> 11.4 µM (inactive)
Cc1cc(Nc2ccc(N=Nc3ccc(O)c4ncccc34)cc2)nc(C)n1	> 11.4 µM (inactive)
c1ccc2c(CC3NCCN3)cccc2c1	> 11.4 µM (inactive)
NC([N-]/N=C/c1ccccn1)=[S]=[Fe].O=S(=O)(O)O	> 11.4 µM (inactive)
OCCCN=C1CCCCC1	> 11.4 µM (inactive)
CC(CC(=O)O)(CC(=O)O)c1ccccc1	> 11.4 µM (inactive)
c1ccc2c[n+](CCCC[n+]3ccc4ccccc4c3)ccc2c1	> 11.4 µM (inactive)
CC1CCN(CC[S-])CC1.O.O.[Cl][Pt]	> 11.4 µM (inactive)
CC(=O)O[C@H]1CC[C@@]2(C)C(=CC[C@@H]3[C@@H]4CC[C@H](c5cc(C(F)(F)F)n(C(C)=O)n5)[C@]4(C)CC[C@@H]32)C1	> 11.4 µM (inactive)
CC1(C)COCN1COC1CCCCC1	> 11.4 µM (inactive)
CN(C)Cc1cc(O)c(O)c(CN(C)C)c1	> 11.4 µM (inactive)
Cn1c(=S)c2[nH]c(SCCCc3ccccc3)nc2n(C)c1=O	> 11.4 µM (inactive)
Cc1noc(NC(=O)Nc2ccccc2F)c1C#N	> 11.4 µM (inactive)
COc1cccc(Nc2ncc3ncc(=O)n(C4CC4)c3n2)c1	> 11.4 µM (inactive)
Cc1nnc(S(=O)(=O)c2ccc(N=Nc3c(N)nc(N)nc3N)cc2)s1	> 11.4 µM (inactive)
Cc1cc(SCC(=O)c2ccccc2)nc2ccccc12	> 11.4 µM (inactive)
CC(CCC(=O)O)(c1ccc(O)cc1)c1ccc(O)cc1	> 11.4 µM (inactive)
C[C@]12CC[C@H]3c4ccc(O)cc4CC[C@@H]3[C@H]1CC[C@@H]2OC(=O)CCc1ccccc1	> 11.4 µM (inactive)

SMILES	Potency
C/C(=N/O)[C@@H]1C[C@H](CC(=O)O)C1(C)C	> 11.4 µM (inactive)
Nc1nc(N)c2[nH]c(CNc3ccc(C(=O)O)cc3)nc2n1	> 11.4 µM (inactive)
Nc1nc(N)nc(CCCCc2nc(N)nc(N)n2)n1	> 11.4 µM (inactive)
Cc1c(S(=O)(=O)O)ccc(N=Nc2c(O)c(C(=O)O)cc3ccccc23)c1Cl	> 11.4 µM (inactive)
NC(=O)NCCS[C@H]1CCCC[C@@H]1O	> 11.4 µM (inactive)
c1ccc2cc(NCNc3ccc4ccccc4c3)ccc2c1	> 11.4 µM (inactive)
OC[C@@H]1O[C@@H](N2CCN([C@@H]3O[C@@H](CO)[C@@H](O)[C@H](O)[C@H]3O)CC2)[C@@H](O)[C@H](O)[C@H]1O	> 11.4 µM (inactive)
COc1cc(O)c2c(O)c3c(c4c2c1[C@@]1(C4)C(C)=CCCC1(C)C)[C@H](O)[C@@]1(O)CC(=O)C(C(N)=O)=C(O)[C@]1(O)C3=O	> 11.4 µM (inactive)
CC1=NN(c2ccccc2)C(=O)[C@@H]1N=Nc1ccc(S(N)(=O)=O)cc1	> 11.4 µM (inactive)
O=C1Oc2ccccc2C(=O)/C1=C\N1C(=O)N/C(=C\c2ccccc2O)C1=O	> 11.4 µM (inactive)
Cc1ccc(N=Nc2c(O)c3ccccc3[nH]c2=O)c(S(=O)(=O)N(C)C)c1	> 11.4 µM (inactive)
CCCCNN	> 11.4 µM (inactive)
COc1cccc2c1C(=N)c1c(O)c3c(c(O)c1C2=O)C[C@](O)(C(C)=O)C[C@@H]3O[C@H]1C[C@H](N)[C@@H](O)[C@H](C)O1	> 11.4 µM (inactive)
CN(C)CCCN1c2ccc3ccccc3c2Sc2cccc(Cl)c21	> 11.4 µM (inactive)
N=C1C=CC(=C(c2ccc(N)cc2)c2ccc(N)cc2)C=C1	> 11.4 µM (inactive)
O=C(O)Cn1ccnc1[N+](=O)[O-]	> 11.4 µM (inactive)
C[C@@H]1CCCN(C[C@@H](O)CN2CCCc3ccccc32)C1	> 11.4 µM (inactive)
NCCSCCC(=O)O	> 11.4 µM (inactive)
O=C(c1ccc([N+](=O)[O-])cc1)[C@@H](Br)[C@@H](Br)c1ccnc2ccccc12	> 11.4 µM (inactive)
COc1ccc2c(c1)N(CC[C@H]1CCCCN1C)c1ccccc1S2	> 11.4 µM (inactive)
